Records with an inconclusive call do not appear. Calls of active or inactive are those of the source. Unless noted, calls follow the shape of the full dose curve.
What was measured:
[1] = qHTS for Inhibitors of the Functional Ribonucleoprotein Complex (vRNP) of Lassa (LASV) Arenavirus: LASV Primary Screen - GLuc reporter signal (AID 1347082; calls by dose curve; tested in HEK293 reporter line; also: series mostly up to about 57 µM; nearly all actives have a fitted effect of over 60% in size)
[2] = qHTS for Inhibitors of the Functional Ribonucleoprotein Complex (vRNP) of Lassa (LASV) Arenavirus: Viability assay - alamar blue signal for LASV Primary Screen (AID 1347083; calls by dose curve; tested in HEK293 reporter line; also: nearly all actives have a fitted effect of over 80% in size; also: potency is read from the fitted curve at half-maximal effect)
[3] = qHTS for Inhibitors of the Functional Ribonucleoprotein Complex (vRNP) of Lymphocytic Choriomeningitis Arenaviruses (LCMV): Viability assay - alamar blue signal for LCMV Primary Screen (AID 1347085; calls by dose curve; tested in HEK293 reporter line; also: nearly all actives have a fitted effect of over 80% in size; also: potency is read from the fitted curve at half-maximal effect)
[4] = target: Nucleoprotein (Lymphocytic choriomeningitis virus (strain Armstrong)) (UniProt P09992); assay: qHTS for Inhibitors of the Functional Ribonucleoprotein Complex (vRNP) of Lymphocytic Choriomeningitis Arenaviruses (LCMV): LCMV Primary Screen - GLuc reporter signal (AID 1347086); also: nearly all actives have a fitted effect of over 70% in size; also: potency is read from the fitted curve at half-maximal effect

Measured: Potency

Sequence of Nucleoprotein (Lymphocytic choriomeningitis virus (strain Armstrong)) (P09992 whole entry, looked up): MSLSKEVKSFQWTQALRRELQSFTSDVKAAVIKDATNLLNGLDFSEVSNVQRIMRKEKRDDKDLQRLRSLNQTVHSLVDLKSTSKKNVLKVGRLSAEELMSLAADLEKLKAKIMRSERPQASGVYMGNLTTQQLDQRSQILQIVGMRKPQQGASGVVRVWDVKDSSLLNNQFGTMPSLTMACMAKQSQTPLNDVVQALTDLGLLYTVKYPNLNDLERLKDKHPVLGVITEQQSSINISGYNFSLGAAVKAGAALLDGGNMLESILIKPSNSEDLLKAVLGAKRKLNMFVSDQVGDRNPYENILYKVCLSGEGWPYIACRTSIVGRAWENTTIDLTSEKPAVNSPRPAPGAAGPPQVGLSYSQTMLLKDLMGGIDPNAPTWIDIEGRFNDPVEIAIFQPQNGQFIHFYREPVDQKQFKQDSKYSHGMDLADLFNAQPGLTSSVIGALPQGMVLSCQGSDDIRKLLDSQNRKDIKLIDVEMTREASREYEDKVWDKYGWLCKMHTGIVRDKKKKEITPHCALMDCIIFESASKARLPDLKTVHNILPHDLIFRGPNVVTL

NC(=O)N1c2ccccc2CC(=O)c2ccccc21
inactive: all assays above

CO[C@@H](C(=O)N1Cc2[nH]nc(NC(=O)c3ccc(N4CCN(C)CC4)cc3)c2C1)c1ccccc1
active: [2] 4850 nM | [3] 6850 nM
inactive: [1] | [4]

CCCCNC(=O)NS(=O)(=O)c1ccc(C)cc1
inactive: all assays above

CS(=O)(=O)OCCCCOS(C)(=O)=O
inactive: all assays above

CC(C)NCC(O)COc1ccc(CCOCC2CC2)cc1 (stereo not drawn)
inactive: all assays above

O=C(O)C1(C(=O)O)CCC1.[NH2-].[NH2-].[Pt+2]
inactive: all assays above

NS(=O)(=O)Cc1noc2ccccc12
inactive: all assays above

Cc1[nH]c(=O)c(C#N)cc1-c1ccncc1
inactive: all assays above

CCn1cc(C(=O)O)c(=O)c2cc(F)c(N3CCNCC3)cc21
inactive: all assays above

CCOC(=O)[C@H](CCc1ccccc1)N[C@@H](C)C(=O)N1Cc2ccccc2C[C@H]1C(=O)O
inactive: all assays above

COc1ccc(Cl)cc1C(=O)NCCc1ccc(S(=O)(=O)NC(=O)NC2CCCCC2)cc1
inactive: all assays above

COc1ccc(-c2cc(=S)ss2)cc1
inactive: all assays above

CCCCOCCOCCOCc1cc2c(cc1CCC)OCO2
inactive: all assays above

CC[C@]1(O)C[C@H]2CN(CCc3c([nH]c4ccccc34)[C@@](C(=O)OC)(c3cc4c(cc3OC)N(C=O)[C@H]3[C@@](O)(C(=O)OC)[C@H](OC(C)=O)[C@]5(CC)C=CCN6CC[C@]43[C@@H]65)C2)C1
inactive: [1]
active: [2] 15.3 nM | [3] 6.1 nM | [4] 15.3 nM

CCC1(c2ccccc2)C(=O)NCNC1=O
inactive: all assays above

CCCCS(=O)(=O)N[C@@H](Cc1ccc(OCCCCC2CCNCC2)cc1)C(=O)O
inactive: all assays above

Cc1onc(-c2c(Cl)cccc2Cl)c1C(=O)N[C@@H]1C(=O)N2[C@@H]1SC(C)(C)[C@@H]2C(=O)O
inactive: all assays above

CCCc1nc2c(C)cc(-c3nc4ccccc4n3C)cc2n1Cc1ccc(-c2ccccc2C(=O)O)cc1
inactive: all assays above

CCCN(CCC)S(=O)(=O)c1ccc(C(=O)O)cc1
inactive: all assays above

C[C@]12CC[C@@H]3c4ccc(O)cc4C[C@@H](CCCCCCCCCS(=O)CCCC(F)(F)C(F)(F)F)[C@H]3[C@@H]1CC[C@@H]2O (stereo partly drawn)
inactive: all assays above

Cc1ccccc1N1C(=O)c2cc(S(N)(=O)=O)c(Cl)cc2NC1C (stereo not drawn)
inactive: all assays above

COc1ccccc1OCC(O)COC(N)=O (stereo not drawn)
inactive: all assays above
